# Laboratory results reported in PubChem BioAssay (NCATS).
# Results filed as inconclusive are left out. The source made the active and inactive calls. Unless noted, calls follow the shape of the dose curve; as a rule, active = well fitted curve in the direction sought with a large enough effect; inconclusive = small, poorly fitted or top-dose-only effect, or another doubt; inactive = no such curve, though single readings can be large; an effect the other way counts as inactive or inconclusive.
# Experiments:
# [1] = VSVG counterscreen qHTS to identify inhibitors of SARS-CoV-2 cell entry (AID 1645847; calls by dose curve; also: potency is read from the fitted curve at half-maximal effect; nearly all actives have a fitted effect of over 65% in size); details: VSV-G pseudotyped particle entry, luciferase; series mostly up to 57.2 µM
# Summary of the method: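 Entry of VSV-G pseudotyped particles into human ACE2-expressing HEK293 cells was measured by luciferase luminescence 48 h after infection, with compound added 1 h beforehand.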
# [2] = biological target: Pyruvate kinase (Leishmania mexicana) (UniProt Q27686); test: qHTS Validation Assay for Inhibitors of Leishmania Mexicana Pyruvate Kinase (AID 945);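 also: 0% = DMSO only neutral control wells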; details: purified L. mexicana pyruvate kinase, enzyme activity, E451W mutant enzyme; series mostly up to 57.5 µM
# Pyruvate kinase (Leishmania mexicana), sequence (Q27686 2-499 E452W): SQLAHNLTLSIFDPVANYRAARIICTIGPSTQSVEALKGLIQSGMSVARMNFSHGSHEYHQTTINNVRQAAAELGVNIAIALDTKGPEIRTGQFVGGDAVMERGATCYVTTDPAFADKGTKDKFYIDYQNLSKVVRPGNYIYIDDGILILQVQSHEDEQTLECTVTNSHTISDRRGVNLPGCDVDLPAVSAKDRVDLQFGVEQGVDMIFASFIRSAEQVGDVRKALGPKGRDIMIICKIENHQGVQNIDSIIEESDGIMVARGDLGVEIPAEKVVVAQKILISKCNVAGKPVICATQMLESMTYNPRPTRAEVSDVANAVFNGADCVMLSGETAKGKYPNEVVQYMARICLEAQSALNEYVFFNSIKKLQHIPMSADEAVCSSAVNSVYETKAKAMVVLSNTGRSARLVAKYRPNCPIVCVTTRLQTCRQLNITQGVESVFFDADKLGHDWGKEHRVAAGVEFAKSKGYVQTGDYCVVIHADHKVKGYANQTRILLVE
# Summary of the method: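 Eight-point qHTS titrations; enzyme 0.2 nM LmPYK (E451W mutant); substrates 0.5 mM PEP, 0.1 mM ADP; 7 mM MgCl2; 1 h room temperature; PKLight luminescence normalized to neutral control.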
# [3] = qHTS for differential inhibitors of proliferation of Plasmodium falciparum line D10 (AID 1877); details: series mostly up to 28.7 µM;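 also: potency is read from the fitted curve at half-maximal effect; parasites grown with compound for 72 h before DNA staining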
# [4] = biological target: ATP-dependent DNA helicase Q1 (Homo sapiens) (UniProt P46063); test: qHTS Validation Assay for Inhibitors of RecQ-Like Dna Helicase 1 (RECQ1) (AID 2353); details: recombinant RECQ1 helicase DNA unwinding assay; series mostly up to 25.6 µM; also: potency is read from the fitted curve at half-maximal effect
# ATP-dependent DNA helicase Q1 (Homo sapiens), sequence (P46063 whole entry, looked up): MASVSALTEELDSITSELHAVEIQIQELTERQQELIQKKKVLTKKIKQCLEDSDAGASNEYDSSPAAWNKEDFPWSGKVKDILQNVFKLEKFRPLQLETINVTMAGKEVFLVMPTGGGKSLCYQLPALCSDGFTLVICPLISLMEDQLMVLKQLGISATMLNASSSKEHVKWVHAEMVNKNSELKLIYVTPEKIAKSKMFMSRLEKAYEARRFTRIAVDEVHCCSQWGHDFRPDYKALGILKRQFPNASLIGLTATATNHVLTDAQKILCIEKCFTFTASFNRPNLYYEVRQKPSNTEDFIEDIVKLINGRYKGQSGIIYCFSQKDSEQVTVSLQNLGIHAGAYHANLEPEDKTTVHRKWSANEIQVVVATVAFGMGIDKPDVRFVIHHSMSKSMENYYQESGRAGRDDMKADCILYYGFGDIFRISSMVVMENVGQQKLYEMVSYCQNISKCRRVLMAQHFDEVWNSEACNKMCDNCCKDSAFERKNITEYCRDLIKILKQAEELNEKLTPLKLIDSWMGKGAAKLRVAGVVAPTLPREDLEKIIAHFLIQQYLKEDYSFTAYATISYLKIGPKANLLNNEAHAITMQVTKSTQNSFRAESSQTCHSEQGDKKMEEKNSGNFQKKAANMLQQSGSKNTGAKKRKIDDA
# Summary of the method: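 RECQ1T1 50 nM; forked duplex (20 bp + 30-nt ss tails) 200 nM, ATP 2 mM final; pH 8.0, 2 mM MgCl2, 2.5 ug/ml poly(dI-dC); 15 min compound preincubation; discontinuous kinetic read over 2 h at RT.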
# [5] = biological target: DNA polymerase III PolC-type (Bacillus subtilis (strain 168)) (UniProt P13267); test: qHTS Validation Assay for the Inhibitors of DNA Replication in Gram-Positive Bacteria (AID 485295); details: Gram-positive bacterial DNA replication assay; series mostly up to 57.1 µM; also: potency is read from the fitted curve at half-maximal effect
# Summary of the method: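 Inhibition of DNA synthesis by the reconstituted PolC holoenzyme, monitored through PicoGreen staining of dsDNA formed from ssM13Gori, dNTPs and NTPs, with compound preincubation and room-temperature reaction.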
# [6] = Quantitative high throughput screen for delayed death inhibitors of the malarial parasite plastid, 96 hour incubation (AID 488745); details: Plasmodium falciparum growth; series mostly up to 28.7 µM; also: potency is read from the fitted curve at half-maximal effect; nearly all actives have a fitted effect of over 70% in size
# Summary of the method: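 Decreased firefly luciferase luminescence indicates inhibited growth of reporter-integrated P. falciparum after two generations (96 h, 37 C, 5% CO2). Infected erythrocytes at 0.1% parasitemia, 2% hematocrit, in Albumax-supplemented RPMI 1640.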
# [7] = Quantitative high throughput screen for delayed death inhibitors of the malarial parasite plastid, 48 hour incubation (AID 488752); details: Plasmodium falciparum growth; series mostly up to 28.7 µM; also: potency is read from the fitted curve at half-maximal effect; nearly all actives have a fitted effect of over 65% in size
# Summary of the method: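 One-generation (48 h) growth assay: a decrease in luciferase signal from an integrated reporter in P. falciparum-infected red cells (0.1% parasitemia, 2% hematocrit) after compound exposure at 37 C indicates parasite inhibition.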
# [8] = biological target: Peptidyl-prolyl cis-trans isomerase NIMA-interacting 1 (Homo sapiens) (UniProt Q13526); test: qHTS Validation Assay to Find Inhibitors of Pin1 (AID 504536; active = well fitted inhibition curve with a large enough effect in the polarisation, with a control signal flat, not every such curve was filed as active; the % refers to the polarisation; also: potency is read from the fitted curve at half-maximal effect); details: Pin1 fluorescence polarization peptide binding assay; series mostly up to 57.5 µM
# Summary of the method: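 Fluorescence polarization competition: compounds (titration) displace HiFluor-488-labeled Pin1-1b peptide from Pin1 (0.3 uM final) in pH 7.5 HEPES buffer with DTT, 10 min at room temperature; %Activity normalized to no-enzyme wells, curves fitted.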
# [9] = biological target: Phosphoglycerate kinase, glycosomal (Trypanosoma brucei brucei) (UniProt P07378); test: qHTS Validation Assay to Find Inhibitors of Phosphoglycerate Kinase (AID 504547); details: enzymatic PGK inhibition, coupled luminescence read-out; series mostly up to 57.5 µM; also: potency is read from the fitted curve at half-maximal effect
# Phosphoglycerate kinase, glycosomal (Trypanosoma brucei brucei), sequence (P07378 whole entry, looked up): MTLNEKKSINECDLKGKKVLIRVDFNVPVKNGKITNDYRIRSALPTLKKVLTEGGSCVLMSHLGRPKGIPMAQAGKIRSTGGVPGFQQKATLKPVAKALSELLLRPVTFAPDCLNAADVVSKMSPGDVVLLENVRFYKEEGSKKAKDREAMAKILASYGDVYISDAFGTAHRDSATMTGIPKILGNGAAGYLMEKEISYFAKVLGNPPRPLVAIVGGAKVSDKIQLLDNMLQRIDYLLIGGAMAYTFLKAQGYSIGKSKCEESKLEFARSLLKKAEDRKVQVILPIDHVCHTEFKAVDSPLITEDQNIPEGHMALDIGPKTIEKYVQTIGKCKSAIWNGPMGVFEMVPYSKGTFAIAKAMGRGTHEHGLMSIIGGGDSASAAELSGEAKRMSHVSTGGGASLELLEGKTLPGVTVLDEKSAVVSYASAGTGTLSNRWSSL
# Summary of the method: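 Compounds are pinned into the substrate/PGK mixture, and GAPDH (100nM final) is added to start the reaction by producing 1,3-BPG. After 60 minutes at room temperature, Kinase-Glo Plus is added and luminescence is measured 10 minutes later.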
# [10] = biological target: Hexokinase-4 (Homo sapiens) + Glucokinase regulatory protein (Homo sapiens) (UniProt P35557+Q14397); test: qHTS assay for inhibitors of recombinant human GCK-GKRP interaction: Diaphorase-coupled assay (AID 743205); details: G6PDH/diaphorase resorufin fluorescence; series mostly up to 57.5 µM
# Summary of the method: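 Signal derives from resorufin generated by diaphorase, linked to GCK turnover of glucose (5 mM) and ATP (0.4 mM). Enzyme complex was added after a 20-minute compound preincubation and monitored for 30 minutes.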
# [11] = qHTS profiling of the MIPE4 collection as inhibitors of Plasmodium falciparum (DD2) proliferation (AID 743345; call rule not given here); details: P. falciparum Dd2 in erythrocytes, SYBR Green DNA, 72 h; at 28.5 µM (top of the series) unless noted
# Summary of the method: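 Parasite DNA was quantified by SYBR Green I fluorescence (ex 485, em 535 nm) after overnight lysis in saponin/Triton buffer at room temperature. Cultures at 0.3% parasitemia and 2.5% hematocrit were first exposed to compound for 72 h at 37 C; signals were normalised to artemisinin (0.29 uM) and vehicle wells.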
# [12] = biological target: Estrogen receptor (Homo sapiens) (UniProt P03372); test: qHTS assay for small molecule agonists of estrogen receptor alpha signaling (AID 588514; calls by dose curve;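 also: 0% = vehicle only and 100% = reference agonist; nearly all actives have a fitted effect of over 70% in size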); details: ER-alpha-UAS-bla HEK293, beta-lactamase ratio, 18 h; series mostly up to 76.8 µM
# Estrogen receptor (Homo sapiens), sequence (P03372 whole entry, looked up): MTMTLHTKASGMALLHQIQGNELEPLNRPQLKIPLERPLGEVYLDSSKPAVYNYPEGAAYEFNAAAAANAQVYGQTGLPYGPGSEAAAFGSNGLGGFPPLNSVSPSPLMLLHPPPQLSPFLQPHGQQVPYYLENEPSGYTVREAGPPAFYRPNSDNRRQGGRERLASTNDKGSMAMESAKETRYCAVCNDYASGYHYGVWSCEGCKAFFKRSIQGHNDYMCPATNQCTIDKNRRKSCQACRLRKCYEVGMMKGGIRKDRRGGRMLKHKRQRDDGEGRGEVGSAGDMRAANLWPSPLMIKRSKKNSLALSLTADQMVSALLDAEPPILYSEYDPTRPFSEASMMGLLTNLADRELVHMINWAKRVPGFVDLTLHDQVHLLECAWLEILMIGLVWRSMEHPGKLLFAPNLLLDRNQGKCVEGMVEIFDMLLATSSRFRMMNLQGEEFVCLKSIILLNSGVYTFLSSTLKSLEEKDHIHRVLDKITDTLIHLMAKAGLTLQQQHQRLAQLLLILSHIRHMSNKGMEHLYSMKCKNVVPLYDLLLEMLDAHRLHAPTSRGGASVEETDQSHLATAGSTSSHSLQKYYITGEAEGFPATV
# Summary of the method: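 EC50 and efficacy came from Hill fits of beta-lactamase reporter signal (CCF4 dye, 2 h at room temperature) scaled between DMSO and 20 nM 17-beta-estradiol. Agonist mode: HEK293 ER-alpha-UAS-bla cells in charcoal/dextran-stripped serum medium, 18 h compound exposure at 37 C.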
# [13] = biological target: Rap guanine nucleotide exchange factor 3 (Homo sapiens) (UniProt O95398); test: Confirmatory qHTS for agonist of cAMP-regulated guanine nucleotide exchange factor 3 (EPAC1) (AID 1645881); details: EPAC1 Rap1B BODIPY-GDP exchange fluorescence, 100% = cAMP control response; series mostly up to 154 µM;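 also: EPAC1 catalysed release of BODIPY-GDP from Rap1B seen as fluorescence loss; nearly all actives have a fitted effect of over 75% in size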
# Rap guanine nucleotide exchange factor 3 (Homo sapiens), sequence (O95398 whole entry, looked up): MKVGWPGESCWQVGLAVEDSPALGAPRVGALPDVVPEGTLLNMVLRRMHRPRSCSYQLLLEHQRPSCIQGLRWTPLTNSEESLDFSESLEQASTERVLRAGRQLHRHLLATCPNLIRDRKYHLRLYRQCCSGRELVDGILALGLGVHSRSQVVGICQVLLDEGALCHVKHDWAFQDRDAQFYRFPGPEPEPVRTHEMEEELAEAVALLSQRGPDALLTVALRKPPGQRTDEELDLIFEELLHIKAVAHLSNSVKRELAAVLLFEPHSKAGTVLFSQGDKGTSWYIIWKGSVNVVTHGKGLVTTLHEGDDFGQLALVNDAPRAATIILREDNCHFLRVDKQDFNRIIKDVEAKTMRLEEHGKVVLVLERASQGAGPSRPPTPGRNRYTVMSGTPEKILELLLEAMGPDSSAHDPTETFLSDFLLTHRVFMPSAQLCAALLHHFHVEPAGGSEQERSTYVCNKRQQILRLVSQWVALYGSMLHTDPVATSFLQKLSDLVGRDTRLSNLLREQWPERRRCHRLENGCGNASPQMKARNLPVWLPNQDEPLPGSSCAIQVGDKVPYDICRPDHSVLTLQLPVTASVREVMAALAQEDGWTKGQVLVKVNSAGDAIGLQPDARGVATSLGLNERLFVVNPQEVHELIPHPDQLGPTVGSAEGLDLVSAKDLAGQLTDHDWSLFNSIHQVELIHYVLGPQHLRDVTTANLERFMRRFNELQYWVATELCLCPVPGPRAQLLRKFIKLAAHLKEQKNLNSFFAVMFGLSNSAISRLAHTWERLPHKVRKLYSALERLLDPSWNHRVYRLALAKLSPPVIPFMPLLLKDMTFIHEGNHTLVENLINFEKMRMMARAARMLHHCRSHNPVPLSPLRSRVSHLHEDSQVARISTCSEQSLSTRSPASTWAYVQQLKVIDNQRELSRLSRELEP
# [14] = biological target: Rap guanine nucleotide exchange factor 4 (Homo sapiens) (UniProt Q8WZA2); test: Confirmatory qHTS for agonist of cAMP-regulated guanine nucleotide exchange factor 4 (EPAC2) (AID 1645884); details: EPAC2 GEF activity, Rap1B-BODIPY-GDP fluorescence, percent relative to cAMP agonist control; series mostly up to 154 µM;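 also: nucleotide exchange releases bodipy-GDP from Rap1 and this lowers its fluorescence; % is scaled to controls: 0 for no effect and ±100 for the full control effect; nearly all actives have a fitted effect of over 65% in size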
# Rap guanine nucleotide exchange factor 4 (Homo sapiens), sequence (Q8WZA2 whole entry, looked up): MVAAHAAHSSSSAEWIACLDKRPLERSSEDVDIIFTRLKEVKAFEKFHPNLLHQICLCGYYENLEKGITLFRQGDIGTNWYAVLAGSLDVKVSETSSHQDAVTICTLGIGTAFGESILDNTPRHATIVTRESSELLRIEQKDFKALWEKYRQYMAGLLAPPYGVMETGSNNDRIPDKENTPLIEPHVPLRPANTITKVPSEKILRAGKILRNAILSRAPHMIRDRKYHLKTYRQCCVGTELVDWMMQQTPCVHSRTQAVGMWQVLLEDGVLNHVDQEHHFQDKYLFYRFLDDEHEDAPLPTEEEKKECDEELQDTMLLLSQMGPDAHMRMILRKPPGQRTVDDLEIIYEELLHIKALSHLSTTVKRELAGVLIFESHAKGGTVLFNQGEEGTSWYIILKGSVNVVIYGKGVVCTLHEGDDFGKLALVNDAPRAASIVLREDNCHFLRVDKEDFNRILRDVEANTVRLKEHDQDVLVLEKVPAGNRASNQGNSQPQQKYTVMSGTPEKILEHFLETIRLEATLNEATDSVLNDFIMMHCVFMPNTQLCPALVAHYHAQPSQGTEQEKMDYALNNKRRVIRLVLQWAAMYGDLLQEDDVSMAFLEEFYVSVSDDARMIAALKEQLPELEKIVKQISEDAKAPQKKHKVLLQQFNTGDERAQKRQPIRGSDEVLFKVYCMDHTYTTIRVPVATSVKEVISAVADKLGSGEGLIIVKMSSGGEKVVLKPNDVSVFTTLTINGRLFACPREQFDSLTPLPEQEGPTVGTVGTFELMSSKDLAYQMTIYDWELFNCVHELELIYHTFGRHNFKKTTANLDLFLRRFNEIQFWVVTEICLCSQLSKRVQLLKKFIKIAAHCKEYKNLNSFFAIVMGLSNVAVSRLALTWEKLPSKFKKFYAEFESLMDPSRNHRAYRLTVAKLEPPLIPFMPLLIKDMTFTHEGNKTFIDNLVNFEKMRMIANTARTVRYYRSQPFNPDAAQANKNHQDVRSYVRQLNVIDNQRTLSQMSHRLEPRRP
# [15] = biological target: Rap guanine nucleotide exchange factor 4 (Homo sapiens) (UniProt Q8WZA2); test: Confirmatory qHTS for antagonist of cAMP-regulated guanine nucleotide exchange factor 4 (EPAC2) (AID 1645885); details: EPAC2 Rap1B-BODIPY-GDP exchange fluorescence, biochemical; series mostly up to 114 µM; also: potency is read from the fitted curve at half-maximal effect; nearly all actives have a fitted effect of over 25% in size
# [16] = qHTS assay to identify small molecules that stimulate interleukin-8 (IL-8) secretion (AID 651758; active = well fitted activation curve with a large enough effect in the signal ratio; the % refers to the signal ratio; also: 0% is about no effect); details: HTRF ratio (665/615); series mostly up to 92.2 µM
# Summary of the method: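 Compounds are added to THP-1 cells (2000 per well) and left 16 hrs at 37 C. A labeled anti-IL-8 antibody pair is then added, and IL-8 secretion is measured by time-resolved FRET after 1-3 hrs at room temperature.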
# [17] = Validation screen for small molecules that induce DNA re-replication in MCF 10A normal breast cells (AID 463097); details: MCF 10A cells, DNA re-replication phenotype imaging; series mostly up to 46.1 µM; also: potency is read from the fitted curve at half-maximal effect; nearly all actives have a fitted effect of over 60% in size
# Summary of the method: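 Following 48 hr compound incubation (37 C, 5% CO2), MCF 10A cells receive Hoechst for 40 min at 37 C. Nuclei are then scanned (excitation 405 nm, emission 500-530 nm) for total fluorescence intensity.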
# [18] = Validation screen for small molecules that induce genotoxicity in human embryonic kidney (HEK293T) cells expressing luciferase-tagged ELG1 (AID 493106); details: luminescence; series mostly up to 46.1 µM; also: 0% is about no effect
# Summary of the method: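 ELG1-luciferase reporter readout (ONE-Glo, 30 min, room temperature) after 16 hr compound treatment at 37 °C of HEK293T cells at 2,000 per well. Rising luminescence flags genotoxic stress.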
# [19] = biological target: Ubiquitin carboxyl-terminal hydrolase 1 (Homo sapiens) (UniProt O94782); test: Inhibitors of USP1/UAF1: Pilot qHTS (AID 504865); details: purified USP1/UAF1, Ub-rhodamine cleavage fluorescence; series mostly up to 114 µM; also: nearly all actives have a fitted effect of over 35% in size; also: potency is read from the fitted curve at half-maximal effect
# Ubiquitin carboxyl-terminal hydrolase 1 (Homo sapiens), sequence (O94782 whole entry, looked up): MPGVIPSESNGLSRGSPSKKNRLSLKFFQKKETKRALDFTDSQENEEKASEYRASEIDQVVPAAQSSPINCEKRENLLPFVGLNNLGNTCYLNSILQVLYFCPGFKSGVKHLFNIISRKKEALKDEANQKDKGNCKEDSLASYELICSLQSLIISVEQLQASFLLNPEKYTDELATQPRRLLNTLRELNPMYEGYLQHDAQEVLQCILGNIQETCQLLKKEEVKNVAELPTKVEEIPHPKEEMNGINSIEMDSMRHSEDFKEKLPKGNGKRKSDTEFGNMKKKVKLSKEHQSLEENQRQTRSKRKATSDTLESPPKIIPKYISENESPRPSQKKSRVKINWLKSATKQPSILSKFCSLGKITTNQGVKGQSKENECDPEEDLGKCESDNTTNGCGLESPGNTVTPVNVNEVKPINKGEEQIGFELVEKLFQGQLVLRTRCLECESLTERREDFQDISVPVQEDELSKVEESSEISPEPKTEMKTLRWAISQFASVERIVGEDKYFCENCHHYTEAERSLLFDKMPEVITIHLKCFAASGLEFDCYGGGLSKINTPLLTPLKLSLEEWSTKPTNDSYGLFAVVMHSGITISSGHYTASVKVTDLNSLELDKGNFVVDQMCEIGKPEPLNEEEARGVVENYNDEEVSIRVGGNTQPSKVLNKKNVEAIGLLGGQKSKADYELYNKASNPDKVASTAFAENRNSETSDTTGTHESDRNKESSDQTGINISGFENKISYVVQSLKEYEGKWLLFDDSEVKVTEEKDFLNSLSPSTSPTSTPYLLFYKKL
# Summary of the method: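 Enzyme-free wells gave the negative control, while test wells held 1nM USP1/UAF1 preincubated with compound for 15 min at room temperature. Ub-Rho at 150nM final started the reaction, and fluorescence at 480/540 nm was recorded kinetically.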
# [20] = qHTS Assay for Identifying Gametocytocidal Compounds (AID 743244);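 also: % is scaled to controls: 0 for no effect and ±100 for the full control effect; actives lower the fluorescent signal which means gametocytes are killed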; details: P. falciparum 3D7 stage III-V gametocytes, alamarBlue, 72 h; max response: stronger effect = lower value
# Summary of the method: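 In this qHTS viability screen, late-stage 3D7 gametocytes are incubated with compound for 72 h, then with alamarBlue for 24 h; reduced resorufin fluorescence marks killing.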
compound,measurement,setting,value
Cc1ccccc1C(=O)c1ccc(Nc2ccc(Br)cc2N)cc1Cl,Potency,[1],24.1 µM (active)
N#C/C(=C\c1ccc(O)c(O)c1)C(=O)NCCCNC(=O)/C(C#N)=C/c1ccc(O)c(O)c1,outcome,[2],inactive
same,Potency,[3],2.24 µM (active)
same,Potency,[4],0.447 µM (active)
same,Potency,[5],21.2 µM (active)
same,Potency,[6],8.28 µM (active)
same,Potency,[7],10.4 µM (active)
same,Potency,[8],0.849 µM (active)
same,Potency,[9],1.9 µM (active)
same,outcome,[10],inactive
CC[C@H](CC#N)OC(=O)N[C@@H](C)c1cccc(NC(=O)Nc2ccc(-c3cnco3)c(OC)c2)c1,"parasite growth remaining, % of DMSO control (lower = more inhibition)",[11],66.9%
CC(C)COC(=O)c1ccccc1C(=O)OCC(C)C,Potency,[12],inactive
same,outcome,[13],inactive
same,outcome,[14],inactive
same,Potency,[15],37.9 µM (active)
CCOC(=O)c1ccccc1N,Potency,[12],inactive
O=c1cc(-c2ccc(O)c(O)c2)oc2cc(O)cc(O)c12,"parasite growth remaining, % of DMSO control (lower = more inhibition)",[11],89.2%
COC1=CC(=O)OC(CCc2ccc3c(c2)OCO3)C1 (stereo not drawn),Potency,[16],inactive
COc1cc([C@@H]2c3cc4c(cc3[C@H](O)C3COC(=O)[C@@H]32)OCO4)cc(OC)c1OC (stereo partly drawn),Potency,[17],0.0355 µM (active)
Brc1c(Br)c(Br)c2n[nH]nc2c1Br,outcome,[18],inactive
same,Potency,[19],56.2 µM (active)
O=c1oc(Cl)c(Cl)c2ccccc12,Potency,[17],5.01 µM (active)
CC(=O)/C=C/c1ccccc1,Potency,[16],inactive
CCCCCCCCCC[Si](C)(C)CCC(=O)NC(Cc1ccc(C)cc1)c1ccccc1 (stereo not drawn),Potency,[3],3.55 µM (active)
COc1ccc2c(c1)CCC1C2CC[C@@]2(C)C1CC[C@@H]2NCCCCCCN1C(=O)C=CC1=O (stereo partly drawn),max response,[20],27.3% (inactive)
O=C(O)CNC(=O)C(CS)Cc1ccccc1 (stereo not drawn),Potency,[19],inactive
same,max response,[20],-3.2% (inactive)
NC1C=CC=C(C(=O)O)C1 (stereo not drawn),outcome,[18],inactive
